Compound: Nc1ncnc2c1ncn2[C@@H]1O[C@H](COP(=O)(O)OP(=O)(O)OP(=O)(O)O)[C@@H](O)[C@H]1O [adenosine 5'-triphosphate]
Assay: log2 fold change of tryptic peptide abundance, ligand vs vehicle (limited proteolysis) (log2 ratio); higher = more trypsin-susceptible (destabilized)
Details: ligand concentration: 5 mM; sample: E. coli desalted lysate; replicate design: treated before aliquoting
Experimental: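 HT-PELSA: desalted E. coli K-12 BW25113 lysate (with 12 mM MgCl2) incubated with 5 mM ATP (pH 7) or water for 30 min at 25 C, then a 4 min trypsin pulse at 22 C. Peptides were quantified by DIA-MS (4 replicates). Value is the peptide log2 fold change (treated/control); negative = stabilized. Scale: negative = ligand-stabilized region.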
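Also: lysate desalted by size exclusion to strip endogenous ATP, peptide intensities built from DIA-NN precursor signals, and peptides missing any value discarded before comparison.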

With “UniProt P27298 (peptide sequence: DGDHYATLNTAQK, peptide start residue: 115)” as the target, how does the log2 fold change read?
The log2 fold change was 1.13.

With “UniProt P25524 (peptide sequence: EYGVESLHK, peptide start residue: 192)” as the target, how does the log2 fold change read?
The log2 fold change was -0.706.

How did the log2 fold change turn out when “UniProt P75919 (peptide sequence: LLSDDPAKGEGK, peptide start residue: 249)” was run?
Its log2 fold change is -0.826.

Which log2 fold change does the source give for “UniProt P37671 (peptide sequence: SYWESHQHEIQPLTR, peptide start residue: 174)” here?
The log2 fold change was -0.718.

With “UniProt P13518 (peptide sequence: LYQKPAVTR, peptide start residue: 414)” as the target, how does the log2 fold change read?
Its log2 fold change is 0.793.

How did the log2 fold change turn out when “UniProt P11553 (peptide sequence: AQIHYQYR, peptide start residue: 451)” was run?
The log2 fold change was 0.93.

With “UniProt P09980 (peptide sequence: AANILIANNPHVFEKR, peptide start residue: 286)” as the target, how does the log2 fold change read?
The log2 fold change was -3.41.

“UniProt P00350 (peptide sequence: RIDKEGVFHTEWLD, peptide start residue: 455)” was tested. Which log2 fold change did it give?
The log2 fold change was -0.396.

How did the log2 fold change turn out when “UniProt P31129 (peptide sequence: SNMDVLTGLPGRR, peptide start residue: 129)” was run?
The log2 fold change was -1.39.

With “UniProt P00452 (peptide sequence: FYDAVSTFK, peptide start residue: 196)” as the target, how does the log2 fold change read?
Its log2 fold change is -3.51.

Which log2 fold change does the source give for “UniProt P0CB39 (peptide sequence: QYYMNQQR, peptide start residue: 350)” here?
Its log2 fold change is -0.737.

“UniProt P04425 (peptide sequence: GTLIVNKPQSLR, peptide start residue: 109)” was tested. Which log2 fold change did it give?
Its log2 fold change is -1.9.

For “UniProt P0AA37 (peptide sequence: LLLHAEMLTITHPAYGNSMTFK, peptide start residue: 193)”, which log2 fold change is on record?
The log2 fold change was -0.465.

“UniProt P56579 (peptide sequence: MGIQLEQK, peptide start residue: 172)” was tested. Which log2 fold change did it give?
The log2 fold change was 0.509.

With “UniProt P04968 (peptide sequence: EALLAVTIPEEK, peptide start residue: 338)” as the target, how does the log2 fold change read?
Its log2 fold change is 0.397.

With “UniProt P76330 (peptide sequence: FGHQAGDR, peptide start residue: 447)” as the target, how does the log2 fold change read?
Its log2 fold change is -3.47.

With “UniProt P77215 (peptide sequence: AWFTGGATAEK, peptide start residue: 11)” as the target, how does the log2 fold change read?
Its log2 fold change is -0.425.

Which log2 fold change does the source give for “UniProt P25742 (peptide sequence: SFTHLAPIHGTHIVER, peptide start residue: 116)” here?
Its log2 fold change is -1.07.

For “UniProt P10371 (peptide sequence: DYGNDPLPR, peptide start residue: 26)”, which log2 fold change is on record?
The log2 fold change was -0.955.

“UniProt P05055 (peptide sequence: GDISEFAPR, peptide start residue: 546)” was tested. Which log2 fold change did it give?
Its log2 fold change is -0.643.

“UniProt P0ACW6 (peptide sequence: FMSLFDKHNK, peptide start residue: 19)” was tested. Which log2 fold change did it give?
The log2 fold change was -0.425.

Which log2 fold change does the source give for “UniProt P23836 (peptide sequence: VLVVEDNALLR, peptide start residue: 3)” here?
The log2 fold change was 0.563.

For “UniProt P64610 (peptide sequence: IVTMSLKPQNILCHR, peptide start residue: 126)”, which log2 fold change is on record?
Its log2 fold change is -0.974.

How did the log2 fold change turn out when “UniProt P39359 (peptide sequence: EGDLATAATLNKK, peptide start residue: 229)” was run?
Its log2 fold change is -1.33.

With “UniProt P06959 (peptide sequence: VDFSKFGEIEEVELGR, peptide start residue: 392)” as the target, how does the log2 fold change read?
The log2 fold change was 0.812.

“UniProt P06966 (peptide sequence: ISHVSVSQWER, peptide start residue: 32)” was tested. Which log2 fold change did it give?
Its log2 fold change is -1.

With “UniProt P37194 (peptide sequence: GNNQPDIQK, peptide start residue: 28)” as the target, how does the log2 fold change read?
The log2 fold change was 0.489.

With “UniProt P37760 (peptide sequence: ALQEYCAK, peptide start residue: 138)” as the target, how does the log2 fold change read?
Its log2 fold change is -1.03.

With “UniProt P32143 (peptide sequence: AGIPDCDQTR, peptide start residue: 282)” as the target, how does the log2 fold change read?
Its log2 fold change is -2.48.

Which log2 fold change does the source give for “UniProt P77611 (peptide sequence: LFSAFRK, peptide start residue: 4)” here?
The log2 fold change was 0.344.

“UniProt P76187 (peptide sequence: HFGVSNFTPAQFALLQSR, peptide start residue: 154)” was tested. Which log2 fold change did it give?
Its log2 fold change is -0.944.
